ssDAF12 agonist – S. stercoralis DAF-12 nuclear receptor activators, primary screen, cell-based, luminescence, HEK293, GRIP1 co-expression, lit1-tk-luc; 370,000 compounds, 1% hits; activation, % at 6.8 µM; HEK293 ssDAF-12/GRIP1 lit1-tk-luc reporter; % of 3 µM dafachronic acid response; Nuclear hormone receptor DAF-12 (Strongyloides stercoralis);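 active = activation above the mean over all tested compounds plus 3 SD, cut at about 0.9% in these data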
SMARCA2 act – SMARCA2 (BRM) function activators, primary screen, cell-based, luminescence, high throughput; MG213 cells, MMTV-luciferase reporter, dexamethasone, overnight; 370,000 compounds, 1% hits; AID 652017, 2013; activation, % at 9.1 µM; in the data active = activation above about 7.8%
DAX1 inh-1 – DAX1 (NR0B1) inhibitors, primary screen, cell-based, HEK293, Gal4-DAX1, luciferase luminescence. Nuclear receptor subfamily 0 group B member 1 (Homo sapiens), P51843. HEK293 Gal4-DAX1 luciferase reporter. inhibition, % at 6.75 µM. 340,000 compounds, 0.99% hits;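 active = inhibition above the mean over all tested compounds plus 3 SD, cut at about 4.2% in these data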;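 note: inhibition shows as a rise in luminescence from relieved DAX1 repression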
hcDAF-12 act – H. contortus DAF-12 nuclear receptor activators, primary screen, cell-based, luminescence, HEK293, lit1-tk-luc reporter | HEK293 hcDAF-12 lit1-tk-luc reporter; 0% DMSO, 100% Δ7-dafachronic acid | activation, % at 6.8 µM | 370,000 compounds, 1.4% hits | AID 652067, 2013;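 active = activation above the mean of all tested compounds plus 3 SD, cut at about 5.5% in these data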
DAX1 inh-2 – DAX1 (NR0B1) inhibitors on StAR promoter, primary screen, cell-based, luminescence, SF-1 (NR5A1), full-length DAX-1; inhibition, % at 6.8 µM; 370,000 compounds, 1.1% hits; HEK293T StAR-luciferase reporter, SF-1/DAX-1 repression relief; AID 652010, 2013;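 active = inhibition above the mean over all tested compounds plus 3 SD, cut at about 3.6% in these data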;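 note: higher inhibition means more luminescence from relief of DAX-1 repression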
hgDAF12 agonist – H. glycines DAF-12 receptor agonists, primary screen, cell-based, luminescence, HEK293, GAL4 fusion, UAS-luciferase; Nuclear hormone receptor DAF-12 (Heterodera glycines), GAL4 fusion; HEK293 GAL4-hgDAF12 UAS-luciferase reporter, agonist luminescence; normalized to butyrate control; activation, % at 6.8 µM; 370,000 compounds, 1.8% hits;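 active = activation above a cutoff set at the mean of all screened compounds plus 3 SD, cut at about 10% in these data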
DAX1 conf – DAX1 (NR0B1) inhibitors relieving SF-1 repression, confirmation, cell-based, luminescence, HEK293T, full-length DAX-1, SF-1 activated StAR promoter; shares compounds with DAX1 inh-2; HEK293T StAR-promoter luciferase reporter, SF-1/DAX-1 repression; inhibition, % at 6.8 µM; 2,400 compounds, 87% hits; AID 652134, 2013;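 active = inhibition above the average of every tested compound plus 3 SD, cut at about 3.8% in these data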
SF1 mutant ctr – StAR reporter signal changes without DAX1, counter-screen for DAX1 inhibitor project, cell-based, luminescence, AF-2 mutant SF-1, transactivation | inhibition, % at 6.8 µM | HEK293 StAR-luciferase, SF-1 AF2 mutant | shares compounds with DAX1 inh-2 | 2,400 compounds, 78% hits | AID 652136, 2013;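 active = inhibition above the mean of all tested compounds plus 3 SD, cut at about 3% in these data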
SMARCA2 conf – SMARCA2 (BRM) function activators, confirmation, cell-based, luminescence, triplicate. shares compounds with SMARCA2 act. MG213 cells, MMTV-luciferase with dexamethasone, overnight; MG213 cells expressing E1A, Rb sequestered; DMSO wells 0%, reference activator 100%. activation, % at 9.1 µM. 3,500 compounds, 30% hits. AID 652260, 2013;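 active = activation above its plate's cutoff, the mean activation of tested wells plus 3 SD, cut at about 7.9% in these data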
VP16 Luc act – GAL4-VP16 luciferase reporter activation, counter-screen for SMARCA2 (BRM) activator project, cell-based, pG5luc, luminescence, high throughput | shares compounds with SMARCA2 act | HEK293 GAL4-VP16 pG5luc reporter; scaled: DMSO wells 0%, SAHA wells 100% | activation, % at 9.1 µM | 3,500 compounds, 41% hits | AID 686939, 2013;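 active = activation above the solvent-only control well mean plus 3 SD, averaged across control plates, cut at about 5.2% in these data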
hgDAF12 conf – H. glycines DAF-12 receptor agonists, confirmation, cell-based, luminescence, HEK293, GAL4-LBD fusion. AID 743050, 2013. shares compounds with hgDAF12 agonist. 3,300 compounds, 80% hits. activation, % at 6.8 µM. HEK293 GAL4-hgDAF12 luciferase reporter, agonist mode; percent of butyrate response;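 active = mean activation over triplicate wells above the hit cutoff derived from the earlier primary screen, cut at about 11% in these data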
LXRb DAF12 ctr – LXR agonists, Gal4 luciferase reporter, confirmation, counter-screen for hgDAF-12 agonist project, cell-based, luminescence, HEK293, H. glycines campaign; shares compounds with hgDAF12 agonist; 3,300 tested, under 10 active; 24 h; activation, % at 6.8 µM; AID 743051, 2013;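 active = mean activation of the triplicate above a set limit carried over from the primary screen, none filed active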
Target sequence (P55055 whole entry, looked up, the tested form may be a part): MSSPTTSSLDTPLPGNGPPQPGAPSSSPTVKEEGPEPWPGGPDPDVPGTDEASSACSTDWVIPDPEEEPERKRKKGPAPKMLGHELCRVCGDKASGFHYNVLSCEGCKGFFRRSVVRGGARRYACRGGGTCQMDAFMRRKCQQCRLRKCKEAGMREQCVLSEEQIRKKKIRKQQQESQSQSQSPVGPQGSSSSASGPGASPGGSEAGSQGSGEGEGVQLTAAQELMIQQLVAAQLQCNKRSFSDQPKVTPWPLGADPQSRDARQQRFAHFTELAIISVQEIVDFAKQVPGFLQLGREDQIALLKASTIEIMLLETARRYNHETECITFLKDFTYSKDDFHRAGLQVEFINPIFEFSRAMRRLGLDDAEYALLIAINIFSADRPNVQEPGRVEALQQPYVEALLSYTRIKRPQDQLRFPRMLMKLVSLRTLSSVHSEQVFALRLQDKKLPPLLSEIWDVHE
Each line names hits and unclear results; the compound was inactive in the other large screens (follow-up assays come after a bar, where shown). Rows were chosen to be rich in hits. Some 4.8% of all compounds tested hit in one or more screens of this group.

N#CCCn1cc(C(=O)Nc2ccc(C(=O)O)cc2)c(-c2cccc(Br)c2)n1	none
Cc1ccc(C=Cc2ccccn2)cc1	DAX1 inh-1 4.5, DAX1 inh-2 7.5, hgDAF12 agonist 13.2 | DAX1 conf 11.7 | SF1 mutant ctr 4.9 | hgDAF12 conf 20.3 | LXRb DAF12 ctr inactive
C(=N\Nc1ccccn1)/c1ccc2c(c1)OCCO2	hcDAF-12 act 6.0, DAX1 inh-2 5.6, hgDAF12 agonist 27.0 | DAX1 conf 15.4 | SF1 mutant ctr 9.4 | hgDAF12 conf 21.8 | LXRb DAF12 ctr inactive
O=C(NN=Cc1ccc(Cl)cc1Cl)c1ccccc1	DAX1 inh-2 5.5, hgDAF12 agonist 17 | DAX1 conf 11 | SF1 mutant ctr 5.8 | hgDAF12 conf 16 | LXRb DAF12 ctr inactive
COc1ccc2c(c1OC)C(=O)N(c1cccc(C(F)(F)F)c1)C2	SMARCA2 act 8.5, hcDAF-12 act 5.7, DAX1 inh-2 5.1, hgDAF12 agonist 19 | DAX1 conf 13 | SF1 mutant ctr 4.4 | SMARCA2 conf inactive | VP16 Luc act 8.9 | hgDAF12 conf 15 | LXRb DAF12 ctr inactive
CCOc1ccc(N2CC(C(=O)Nc3cc(C)on3)CC2=O)cc1 (centres undefined)	none
Cc1cc(/C=N/NC(=O)c2cccc(N(C)C)c2)c(C)n1-c1cc(C(=O)O)cc(C(=O)O)c1	none (no result: ssDAF12 agonist, SMARCA2 act, hcDAF-12 act, DAX1 inh-2, hgDAF12 agonist)
Cc1ccc(C)c(S(=O)(=O)N2CCCC2CNC(=O)C(=O)NCC2CCCO2)c1 (centres undefined)	none
